Usually Kd stands for the free concentration of one partner at which half of the binding sites on the other are occupied at equilibrium, for simple one-to-one binding. A low value points to a tighter complex.

From publication PMC5540273 (PLoS ONE, 2017) come the findings set out here.

The test system of assay [1] is PRKCH.
Assay [2] deals with PRKCI.
The test system of assay [3] is PRKD1.
Assay [4] relates to PRKD2.
The subject of assay [5] is PRKD3.
The test system of assay [6] is T1, PRKR.
T1 construct: gene EIF2AK2

Assay [7] deals with PRKX.
Assay [8] deals with RIOK1.
Assay [9] deals with RIOK3.
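Note: kd values determined as follow-up on hits from a single-replicate KINOMEscan panel screen.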

Compound `CCC(=O)c1c(-c2ccccc2)c2cc(Cl)ccc2c(=O)n1Cc1cc(S(C)(=O)=O)n(CC(N)=O)n1` showed a Kd in [1] of over 10000 nM.
In turn, `COc1cccc(C2=C(Nc3cccc(C(=O)O)c3)C(=O)NC2=O)c1` [SB-390770] had a Kd in [2] of over 10000 nM.
For the compound `Cc1cccc(-c2nc(Nc3ccc4c(cnn4C)c3)c3ccccc3n2)n1` [GW876731], the Kd in assay [3] came out at 7.2 nM; in assay [4], 12 nM; in [5] it was 13 nM.
On to `Cc1cc(Nc2nc(-c3cccc(C)n3)nc3ccccc23)ccn1` [GW872411], for which the dissociation constant Kd in [3] is 6.1 nM; in assay [4] it was 9.4 nM.
Compound `O=C1NC(=O)C(c2ccccc2)=C1Nc1cccc(O)c1` [SB-390534] returned a Kd in assay [6] of over 10000 nM.
`C[C@@H]1CC[C@H](C(=O)NC2CCCCC2)CN1c1cc(-c2ccc3c(N)n[nH]c3c2)nc(N)n1` [GSK2291363]: the dissociation constant (Kd) in assay [7] came out at 460 nM; in assay [8] it was 210 nM; in [9] it was 150 nM.
On to `Cc1ccc(Oc2ccc(Nc3ncnc4cc[nH]c34)cc2C)cn1`, for which, in assay [8], the dissociation constant Kd is over 10000 nM.
